Assays:
Assay in all cases: PBM binding z-score (relative to random genomic background probes); higher = stronger binding; sequences stand for … in GC…GCGATTGACAGCGTAGAATGAAGG
[1] = system: FXR:RXRa (NR concentration 270 nM, RXRa partner concentration 90 nM)
Outline: (§1)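 Scanned fluorescence from custom Agilent 4×180K protein-binding microarrays was regression-normalized. Binding z-scores use random background probes as reference. Ligand-free nuclear receptor dimers were incubated on the arrays for 1 h and detected with antibodies against each partner (one per run).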

[2] = system: LXRa:RXRa (NR concentration 270 nM, RXRa partner concentration 90 nM)
Outline: as §1

[3] = system: LXRa homodimer (NR concentration 270 nM)
Outline: as §1

[4] = system: LXRb:RXRa (NR concentration 270 nM, RXRa partner concentration 90 nM)
Outline: as §1

[5] = system: LXRb homodimer (NR concentration 270 nM)
Outline: as §1

[6] = system: PPARa:RXRa (NR concentration 270 nM, RXRa partner concentration 90 nM)
Outline: as §1

[7] = system: PPARg:RXRa (NR concentration 180 nM, RXRa partner concentration 90 nM)
Outline: as §1

[8] = system: PPARg:RXRa 270nM:90nM, anti-RXR (NR concentration 270 nM, RXRa partner concentration 90 nM)
Outline: as §1

[9] = system: PPARg:RXRa 30nM:10nM, anti-RXR (NR concentration 30 nM, RXRa partner concentration 10 nM)
Outline: as §1

[10] = system: PPARg:RXRa 90nM:30nM, anti-RXR (NR concentration 90 nM, RXRa partner concentration 30 nM)
Outline: as §1

[11] = system: PPARg:RXRa DBDmut IVT, anti-RXR (DBD mutation: RXRa K156A/R161A, NR concentration 270 nM, RXRa partner concentration 90 nM)
Outline: as §1

[12] = system: PPARg:RXRa IVT, anti-PPARg (NR concentration 270 nM, RXRa partner concentration 90 nM)
Outline: as §1

[13] = system: PPARg DBDmut:RXRa IVT, anti-PPARg (DBD mutation: PPARg1 K132A/R137A, NR concentration 270 nM, RXRa partner concentration 90 nM)
Outline: as §1

[14] = system: PPARg DBDmut IVT, anti-PPARg (DBD mutation: PPARg1 K132A/R137A, NR concentration 270 nM)
Outline: as §1

[15] = system: PPARg homodimer (NR concentration 180 nM)
Outline: as §1

[16] = system: PXR:RXRa (NR concentration 270 nM, RXRa partner concentration 90 nM)
Outline: as §1

[17] = system: PXR homodimer (NR concentration 270 nM)
Outline: as §1

[18] = system: RARa:RXR (NR concentration 270 nM, RXRa partner concentration 90 nM)
Outline: as §1

[19] = system: RARa homodimer (NR concentration 270 nM)
Outline: as §1

[20] = system: RARb:RXRa (NR concentration 270 nM, RXRa partner concentration 90 nM)
Outline: as §1

| Sequence | PBM binding z-score [1] | PBM binding z-score [2] | PBM binding z-score [3] | PBM binding z-score [4] | PBM binding z-score [5] | PBM binding z-score [6] | PBM binding z-score [7] | PBM binding z-score [8] | PBM binding z-score [9] | PBM binding z-score [10] | PBM binding z-score [11] | PBM binding z-score [12] | PBM binding z-score [13] | PBM binding z-score [14] | PBM binding z-score [15] | PBM binding z-score [16] | PBM binding z-score [17] | PBM binding z-score [18] | PBM binding z-score [19] | PBM binding z-score [20] |
| --- | --- | --- | --- | --- | --- | --- | --- | --- | --- | --- | --- | --- | --- | --- | --- | --- | --- | --- | --- | --- |
| TCTAGTAGATCAACAGGAGGTTAAGAAAGATCGA | 0.568 | 1.07 | 0.252 | 0.768 | -0.7 | 1.36 | 0.296 | 1.55 | 2.92 | 2.01 | 1.67 | 0.911 | 0.0951 | -0.146 | 0.637 | 0.739 | 0.18 | 1.05 | 0.751 | 0.445 |
| GCGACTGGGGCATCAGTAGGTTACCATAACTTAA | -0.329 | -0.299 | -0.273 | 0.586 | -0.678 | 1.55 | 1.69 | 1.5 | 0.0376 | 0.86 | 4.06 | 4.04 | -0.43 | -0.245 | 0.247 | 0.02 | -0.313 | 0.416 | -0.569 | 0.805 |
| ACAGACAGGTGAGTGAAGGTAACTCGGCTGGACG | 0.29 | 0.0989 | -0.627 | -0.781 | -0.86 | -0.0904 | 0.606 | 0.0767 | -0.28 | -0.126 | 0.175 | 0.33 | -0.433 | -0.413 | 0.0145 | -0.486 | -0.431 | -0.0751 | -0.294 | 0.411 |
| CCTGCTAGGTCACGGTCAGCTAATCTACAGTATG | 4.56 | 3.65 | 0.541 | 2.45 | 0.134 | 4.05 | 4.31 | 4.17 | 1.72 | 3.2 | 5.34 | 5.12 | 1.07 | 0.203 | 2.79 | 2.08 | -0.469 | 3.24 | 1.67 | 4.46 |
| GCGACTGGAGCAAAGCAGGTTACCATAAGGTTGG | -0.343 | -0.594 | -0.842 | -0.498 | -1.26 | 0.27 | 0.477 | -0.112 | -0.43 | -0.311 | 1.03 | 0.463 | -1.39 | -1.59 | 0.00968 | -0.101 | -0.667 | 0.372 | -0.65 | -0.192 |
| TTACCAAGGTGAAAGGACGTTGATGCACGCCTTG | 0.449 | 0.351 | -0.414 | 0.198 | -0.801 | 1.72 | 2.29 | 3.48 | 1.96 | 3.14 | 1.91 | 2.84 | 0.863 | 0.655 | 0.691 | -0.0719 | -0.136 | 0.603 | -0.181 | 1.6 |
| TGTCAAACTTCAAAGGTAACGTAAGTATCCACAC | 0.417 | 0.363 | -0.174 | 0.695 | 0.266 | 0.877 | 0.587 | 0.784 | 0.906 | 0.841 | -0.251 | 1.47 | 0.991 | 1.2 | 0.478 | 0.345 | -0.16 | 0.522 | 0.335 | 0.94 |
| GTACTAAGGTGAATAGGTCGTTGATGAGTAGGCG | 1.68 | 1.21 | 0.221 | 0.926 | 0.00742 | 2.75 | 1.77 | 2.5 | 0.778 | 1.53 | 2.8 | 3.12 | 0.603 | 0.0798 | 1.34 | 1.22 | 0.545 | 2.45 | 1.14 | 2.62 |
| CCAGACAGGTAAAAGGTAACTCAGTCTGGTACGC | -0.0774 | 0.12 | -0.25 | 0.125 | -0.535 | 2.14 | 3.01 | 3.82 | 2.27 | 3.94 | 0.377 | 0.821 | -0.535 | -0.566 | 0.614 | 0.265 | 0.0427 | 0.712 | 0.346 | 0.382 |
| TCTATTAGTCGAAGGGCAACCGACGAGTCCGTTT | 0.678 | 0.643 | 0.0615 | 0.638 | 0.475 | 0.751 | 0.274 | 2.2 | 3.57 | 2.77 | 2.28 | 0.642 | 0.468 | 0.866 | 0.702 | 0.597 | 0.535 | 0.379 | 0.63 | 1.36 |
| CTCGAAAAGTCGTGCTCAGGTGAGTATACCAAAC | 0.362 | 0.378 | -0.0855 | 0.084 | -0.108 | 0.252 | -0.24 | -0.203 | -0.421 | -0.205 | -0.109 | 0.391 | 0.0169 | 0.325 | 1.15 | 0.0376 | 0.0183 | 0.523 | -0.119 | 0.264 |
| GGAACGAGGGGAAAGTTGATAGCATCTGTCGACG | -0.0769 | -0.0261 | -0.204 | 0.087 | 0.0705 | 2.88 | 4.27 | 6.01 | 3.53 | 6.53 | 1.59 | 1.99 | 0.258 | -1.07 | 0.339 | -0.114 | -0.142 | -0.0298 | 0.277 | 0.213 |
| TCATATAGGTAAAGGGTGAAAGTCGGTGTGGTAA | 1.34 | 1.71 | 0.489 | 1.71 | 0.233 | 4.48 | 7.16 | 7.21 | 7.16 | 7.63 | 4.48 | 4.59 | 0.928 | 1.03 | 1.99 | 1.31 | 0.961 | 2.03 | 2.05 | 1.46 |
| AGCACGAGGGCAATGAGTTGATAGCACGGGTGGC | 0.125 | 0.129 | -0.673 | -0.297 | -0.733 | 0.58 | 0.928 | -0.00435 | -0.788 | -0.265 | 1.23 | 0.791 | -0.0946 | -0.486 | -0.285 | 1.56 | 5.64 | 0.00535 | -0.029 | 2.14 |
| GCTAGCAGGCCATTTGGGTCACTAAATGACGGGC | 0.069 | -0.203 | -0.746 | -0.105 | -1.17 | 1.44 | 0.795 | 0.692 | -0.344 | 0.257 | 1.58 | 2.38 | -1.03 | -1.18 | -0.0846 | 0.38 | -0.331 | 0.585 | -0.777 | 1.42 |

Reference: the supplement of paper PMC6555819
